Results on 1 sequence are retold here after PMC7862700, “An all-to-all approach to the identification of sequence-specific readers for epigenetic DNA modifications on cytosine”.

Holding throughout (experiment): DAPPL (digital affinity profiling via proximity ligation, sequencing); 10 mM Tris-HCl pH 7.5, 50 mM NaCl, 1 mM DTT, 4% glycerol, room temperature, 30 min; GST-TFs on glutathione beads, 16-mer random dsDNA library, 0.1% formaldehyde crosslink after washing; high values mean tight binding
One assay has as its target T1, FEV (Homo sapiens, UniProt Q99581 1-238).
T1 sequence: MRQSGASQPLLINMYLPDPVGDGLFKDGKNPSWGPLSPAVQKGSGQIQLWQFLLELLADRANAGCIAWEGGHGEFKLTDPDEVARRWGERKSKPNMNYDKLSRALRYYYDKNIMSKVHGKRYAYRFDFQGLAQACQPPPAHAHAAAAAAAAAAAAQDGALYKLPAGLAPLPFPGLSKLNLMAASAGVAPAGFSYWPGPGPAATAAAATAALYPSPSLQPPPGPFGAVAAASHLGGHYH
The note with it: protein: recombinant; tags: N-terminal GST; dsDNA, one strand shown. In outline:
(§1)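 Binding signal is each hexamer's read frequency for a factor divided by its frequency in the tag-only sample. The factors were GST-fused human transcription factors from yeast, captured on glutathione beads, DNA-barcoded and pooled with that sample. Pools were incubated with 200 nmole of a random double-stranded 16-mer DNA library in Tris/NaCl/DTT/glycerol buffer at room temperature for 30 min, then washed, crosslinked with 0.1% formaldehyde, proximity-ligated with BsaI/T4 ligase (1 h, 37 °C), PCR-amplified and sequenced on an Illumina NextSeq500.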

A further assay addresses ETV5 (Homo sapiens, UniProt P41161 1-510). The note with it: protein: recombinant; tags: N-terminal GST; dsDNA, one strand shown. In outline: as §1
The next assay concerns the target HSF1 (Homo sapiens, UniProt Q00613 1-529). To be noted: protein: recombinant; tags: N-terminal GST; chain copies: 3; dsDNA, one strand shown. In outline: as §1
The next assay addresses T2, SPIC (Homo sapiens, UniProt Q8N5J4 1-248).
T2 sequence: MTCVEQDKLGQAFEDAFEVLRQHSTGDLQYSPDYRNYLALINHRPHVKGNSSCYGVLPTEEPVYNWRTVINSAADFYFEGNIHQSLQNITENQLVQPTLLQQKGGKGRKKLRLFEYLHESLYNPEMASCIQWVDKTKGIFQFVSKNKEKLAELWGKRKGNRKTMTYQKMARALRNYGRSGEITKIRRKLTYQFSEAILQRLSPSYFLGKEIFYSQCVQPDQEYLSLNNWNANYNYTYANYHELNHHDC
The note with it: protein: recombinant; tags: N-terminal GST; dsDNA, one strand shown. In outline: as §1

For a further assay, the target named is ELF4 (Homo sapiens, UniProt Q99607 1-663). The note with it: protein: recombinant; tags: N-terminal GST; dsDNA, one strand shown. In outline:
as §1

The target of the next assay is T3, ELK4 (Homo sapiens, UniProt P28324-2 1-405).
T3 sequence: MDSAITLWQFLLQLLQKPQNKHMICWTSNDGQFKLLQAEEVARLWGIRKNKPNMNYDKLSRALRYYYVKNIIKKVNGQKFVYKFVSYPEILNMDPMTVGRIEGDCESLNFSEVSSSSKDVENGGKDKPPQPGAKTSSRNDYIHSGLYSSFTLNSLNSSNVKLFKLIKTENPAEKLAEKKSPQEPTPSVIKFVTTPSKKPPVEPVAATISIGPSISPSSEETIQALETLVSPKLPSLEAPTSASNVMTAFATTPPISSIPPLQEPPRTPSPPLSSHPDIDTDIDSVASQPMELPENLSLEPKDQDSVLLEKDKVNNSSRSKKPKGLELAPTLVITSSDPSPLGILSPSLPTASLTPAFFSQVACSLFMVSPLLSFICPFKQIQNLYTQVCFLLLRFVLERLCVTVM
To be noted: protein: recombinant; tags: N-terminal GST; dsDNA, one strand shown. In outline: as §1

A further assay concerns the target T4, ETV2 (Homo sapiens, UniProt O00321 1-342).
T4 sequence: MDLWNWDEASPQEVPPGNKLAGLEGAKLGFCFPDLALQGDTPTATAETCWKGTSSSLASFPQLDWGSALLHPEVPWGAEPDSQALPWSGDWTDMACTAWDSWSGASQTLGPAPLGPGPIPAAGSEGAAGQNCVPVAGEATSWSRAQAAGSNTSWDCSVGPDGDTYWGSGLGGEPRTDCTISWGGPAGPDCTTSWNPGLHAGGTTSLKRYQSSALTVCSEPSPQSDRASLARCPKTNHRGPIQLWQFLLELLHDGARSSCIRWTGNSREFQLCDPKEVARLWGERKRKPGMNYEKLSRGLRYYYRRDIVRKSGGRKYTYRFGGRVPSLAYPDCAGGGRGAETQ
To be noted: protein: recombinant; tags: N-terminal GST; dsDNA, one strand shown. In outline: as §1

In a further assay the target is T5, ELF3 (Homo sapiens, UniProt P78545 1-371).
T5 sequence: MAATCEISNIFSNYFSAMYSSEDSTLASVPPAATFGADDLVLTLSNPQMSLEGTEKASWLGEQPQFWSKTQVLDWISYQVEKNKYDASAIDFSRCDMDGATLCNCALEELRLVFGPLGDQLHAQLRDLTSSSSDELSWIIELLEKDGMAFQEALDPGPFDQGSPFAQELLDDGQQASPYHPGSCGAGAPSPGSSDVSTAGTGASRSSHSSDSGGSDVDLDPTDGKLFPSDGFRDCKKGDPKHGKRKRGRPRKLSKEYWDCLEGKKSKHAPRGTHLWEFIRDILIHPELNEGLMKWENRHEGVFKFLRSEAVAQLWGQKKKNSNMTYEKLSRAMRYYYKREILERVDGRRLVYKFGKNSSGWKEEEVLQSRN
The note with it: protein: recombinant; tags: N-terminal GST; dsDNA, one strand shown. In outline: as §1

For the next assay, the target named is CRX (Homo sapiens, UniProt O43186 1-299). To be noted: protein: recombinant; tags: N-terminal GST; dsDNA, one strand shown. In outline:
as §1

The target in the next assay is ETV1 (Homo sapiens, UniProt P50549 1-477). To be noted: protein: recombinant; tags: N-terminal GST; dsDNA, one strand shown. In outline: as §1
ETV1, sequence (P50549 whole entry): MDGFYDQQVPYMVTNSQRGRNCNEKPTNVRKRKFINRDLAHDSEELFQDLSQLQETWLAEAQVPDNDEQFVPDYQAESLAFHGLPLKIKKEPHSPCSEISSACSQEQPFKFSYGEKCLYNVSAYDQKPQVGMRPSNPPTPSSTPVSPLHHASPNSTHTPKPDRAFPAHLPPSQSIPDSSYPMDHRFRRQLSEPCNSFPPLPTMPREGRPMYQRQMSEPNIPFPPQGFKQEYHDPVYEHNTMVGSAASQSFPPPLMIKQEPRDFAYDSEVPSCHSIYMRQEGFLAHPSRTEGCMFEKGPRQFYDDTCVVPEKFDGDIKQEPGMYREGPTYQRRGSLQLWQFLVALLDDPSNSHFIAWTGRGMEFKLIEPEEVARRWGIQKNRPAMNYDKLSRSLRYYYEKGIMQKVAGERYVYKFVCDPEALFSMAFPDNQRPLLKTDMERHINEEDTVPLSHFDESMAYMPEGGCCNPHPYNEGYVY
In a further assay the target is T6, ERF (Homo sapiens, UniProt P50548 1-548).
T6 sequence: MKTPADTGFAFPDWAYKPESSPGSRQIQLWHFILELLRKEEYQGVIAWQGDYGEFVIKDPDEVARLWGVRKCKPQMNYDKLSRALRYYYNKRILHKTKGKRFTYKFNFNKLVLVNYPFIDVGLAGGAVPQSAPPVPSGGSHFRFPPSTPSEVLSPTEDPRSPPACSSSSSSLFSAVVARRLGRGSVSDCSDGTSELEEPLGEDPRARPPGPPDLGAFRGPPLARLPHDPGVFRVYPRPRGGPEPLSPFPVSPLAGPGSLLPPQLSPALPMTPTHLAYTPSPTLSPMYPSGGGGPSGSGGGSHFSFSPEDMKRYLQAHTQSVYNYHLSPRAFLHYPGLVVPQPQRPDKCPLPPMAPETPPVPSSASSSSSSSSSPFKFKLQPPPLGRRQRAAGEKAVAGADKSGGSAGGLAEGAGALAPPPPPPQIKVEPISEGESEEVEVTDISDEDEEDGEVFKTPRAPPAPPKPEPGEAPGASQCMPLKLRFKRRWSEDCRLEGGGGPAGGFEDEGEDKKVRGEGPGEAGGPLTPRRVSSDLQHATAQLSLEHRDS
The note with it: protein: recombinant; tags: N-terminal GST; dsDNA, one strand shown. In outline: as §1

In another assay the target is T7, ETV3L (Homo sapiens, UniProt Q6ZN32 1-361).
T7 sequence: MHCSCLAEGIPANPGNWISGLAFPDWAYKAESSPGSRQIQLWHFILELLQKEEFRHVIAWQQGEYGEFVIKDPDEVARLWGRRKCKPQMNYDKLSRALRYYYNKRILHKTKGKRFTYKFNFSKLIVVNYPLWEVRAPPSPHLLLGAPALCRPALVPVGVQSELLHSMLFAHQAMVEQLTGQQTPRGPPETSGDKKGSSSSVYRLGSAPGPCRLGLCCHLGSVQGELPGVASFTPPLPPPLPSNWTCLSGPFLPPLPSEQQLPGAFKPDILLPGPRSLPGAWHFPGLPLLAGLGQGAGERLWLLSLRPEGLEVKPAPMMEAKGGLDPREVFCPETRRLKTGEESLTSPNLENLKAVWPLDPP
The note with it: protein: recombinant; tags: N-terminal GST; dsDNA, one strand shown. In outline: as §1

The next assay has as its target T8, ETS2 (Homo sapiens, UniProt P15036 1-469).
T8 sequence: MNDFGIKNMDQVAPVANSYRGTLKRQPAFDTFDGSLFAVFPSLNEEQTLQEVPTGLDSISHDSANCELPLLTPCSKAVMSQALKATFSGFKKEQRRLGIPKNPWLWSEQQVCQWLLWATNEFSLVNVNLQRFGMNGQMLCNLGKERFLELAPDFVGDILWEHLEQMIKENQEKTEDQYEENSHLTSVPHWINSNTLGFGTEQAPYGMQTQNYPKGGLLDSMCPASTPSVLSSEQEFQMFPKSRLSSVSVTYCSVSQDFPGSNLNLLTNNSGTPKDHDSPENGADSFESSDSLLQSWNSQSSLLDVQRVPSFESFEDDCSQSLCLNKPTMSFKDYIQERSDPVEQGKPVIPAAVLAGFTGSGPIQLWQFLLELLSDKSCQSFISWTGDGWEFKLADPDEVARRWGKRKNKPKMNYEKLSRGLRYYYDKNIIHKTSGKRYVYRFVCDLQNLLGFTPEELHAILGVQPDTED
To be noted: protein: recombinant; tags: N-terminal GST; dsDNA, one strand shown. In outline:
as §1

The next assay concerns the target T9, SPDEF (Homo sapiens, UniProt O95238 1-335).
T9 sequence: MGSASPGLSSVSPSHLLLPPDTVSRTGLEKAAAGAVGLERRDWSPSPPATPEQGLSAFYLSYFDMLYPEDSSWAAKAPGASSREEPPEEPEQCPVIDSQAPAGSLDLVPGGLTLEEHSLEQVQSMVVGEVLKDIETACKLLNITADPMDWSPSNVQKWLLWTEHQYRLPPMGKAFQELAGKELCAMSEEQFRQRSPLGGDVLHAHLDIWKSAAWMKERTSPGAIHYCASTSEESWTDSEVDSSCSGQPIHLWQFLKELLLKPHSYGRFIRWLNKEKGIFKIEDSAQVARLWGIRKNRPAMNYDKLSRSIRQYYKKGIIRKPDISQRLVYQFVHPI
The note with it: protein: recombinant; tags: N-terminal GST; dsDNA, one strand shown. In outline:
as §1

The next assay deals with T10, ETV7 (Homo sapiens, UniProt Q9Y603 1-341).
T10 sequence: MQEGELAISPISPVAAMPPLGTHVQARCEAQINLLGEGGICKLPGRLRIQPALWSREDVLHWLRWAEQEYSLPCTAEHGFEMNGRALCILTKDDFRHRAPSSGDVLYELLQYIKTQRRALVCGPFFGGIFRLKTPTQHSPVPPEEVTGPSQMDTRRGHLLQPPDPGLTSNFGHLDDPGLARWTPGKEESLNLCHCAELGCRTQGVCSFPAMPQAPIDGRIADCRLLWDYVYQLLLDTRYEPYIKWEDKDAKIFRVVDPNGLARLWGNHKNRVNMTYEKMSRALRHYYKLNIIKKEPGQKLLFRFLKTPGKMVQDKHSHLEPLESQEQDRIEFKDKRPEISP
To be noted: protein: recombinant; tags: N-terminal GST; dsDNA, one strand shown. In outline:
as §1

Another assay addresses T11, ELF5 (Homo sapiens, UniProt Q9UKW6-2 1-255).
T11 sequence: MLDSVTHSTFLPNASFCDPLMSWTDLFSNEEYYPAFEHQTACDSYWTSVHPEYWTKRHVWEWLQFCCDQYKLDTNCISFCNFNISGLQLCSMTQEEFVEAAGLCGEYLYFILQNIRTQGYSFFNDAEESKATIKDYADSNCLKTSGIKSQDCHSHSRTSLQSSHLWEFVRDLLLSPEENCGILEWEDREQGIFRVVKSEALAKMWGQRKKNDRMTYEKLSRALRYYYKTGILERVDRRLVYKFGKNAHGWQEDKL
To be noted: protein: recombinant; tags: N-terminal GST; dsDNA, one strand shown. In outline:
as §1

The target of the next assay is T12, ETV3 (Homo sapiens, UniProt P41162-2 1-143).
T12 sequence: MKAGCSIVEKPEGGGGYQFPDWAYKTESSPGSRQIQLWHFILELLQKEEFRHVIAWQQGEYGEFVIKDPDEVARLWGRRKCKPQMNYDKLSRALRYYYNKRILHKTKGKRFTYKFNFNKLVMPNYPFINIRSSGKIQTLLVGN
To be noted: protein: recombinant; tags: N-terminal GST; dsDNA, one strand shown. In outline: as §1

Another assay concerns the target ETV6 (Homo sapiens, UniProt P41212 1-452). The note with it: protein: recombinant; tags: N-terminal GST; dsDNA, one strand shown. In outline: as §1

HSF1, sequence (Q00613 whole entry): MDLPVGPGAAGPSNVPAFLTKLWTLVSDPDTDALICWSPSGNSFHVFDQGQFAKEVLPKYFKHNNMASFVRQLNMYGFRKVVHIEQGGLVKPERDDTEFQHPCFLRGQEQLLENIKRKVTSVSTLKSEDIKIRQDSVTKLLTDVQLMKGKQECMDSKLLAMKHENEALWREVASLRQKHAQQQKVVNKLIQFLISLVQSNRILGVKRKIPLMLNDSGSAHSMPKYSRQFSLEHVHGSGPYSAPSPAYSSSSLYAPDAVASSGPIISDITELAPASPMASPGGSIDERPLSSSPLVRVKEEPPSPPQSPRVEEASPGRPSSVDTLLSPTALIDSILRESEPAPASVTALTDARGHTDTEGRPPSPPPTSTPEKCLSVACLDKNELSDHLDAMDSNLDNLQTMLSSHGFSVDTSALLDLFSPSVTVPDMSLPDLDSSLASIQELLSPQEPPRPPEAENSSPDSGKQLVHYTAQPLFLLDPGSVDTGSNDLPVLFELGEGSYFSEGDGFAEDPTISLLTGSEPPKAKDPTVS
ETV6, sequence (P41212 whole entry): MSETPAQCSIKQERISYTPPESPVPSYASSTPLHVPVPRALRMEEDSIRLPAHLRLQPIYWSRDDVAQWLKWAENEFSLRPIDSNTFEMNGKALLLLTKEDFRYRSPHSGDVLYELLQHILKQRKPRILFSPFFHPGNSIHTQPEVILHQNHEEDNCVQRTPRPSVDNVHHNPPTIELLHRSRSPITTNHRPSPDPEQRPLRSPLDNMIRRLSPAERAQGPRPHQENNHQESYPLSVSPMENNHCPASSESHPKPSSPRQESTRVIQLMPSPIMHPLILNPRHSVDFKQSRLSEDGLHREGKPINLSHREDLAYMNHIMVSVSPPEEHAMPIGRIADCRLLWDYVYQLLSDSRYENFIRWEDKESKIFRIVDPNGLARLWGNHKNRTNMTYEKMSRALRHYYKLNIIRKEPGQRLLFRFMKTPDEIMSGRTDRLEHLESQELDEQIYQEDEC
CRX, sequence (O43186 whole entry): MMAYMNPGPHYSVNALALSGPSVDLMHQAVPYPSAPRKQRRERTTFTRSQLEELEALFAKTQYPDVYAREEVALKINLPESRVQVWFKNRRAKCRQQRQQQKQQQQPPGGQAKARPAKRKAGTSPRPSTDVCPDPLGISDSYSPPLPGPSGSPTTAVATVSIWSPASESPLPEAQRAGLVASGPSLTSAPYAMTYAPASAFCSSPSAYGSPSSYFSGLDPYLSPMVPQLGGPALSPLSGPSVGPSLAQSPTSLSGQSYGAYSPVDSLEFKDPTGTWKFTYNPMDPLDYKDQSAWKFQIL
ELF4, sequence (Q99607 whole entry): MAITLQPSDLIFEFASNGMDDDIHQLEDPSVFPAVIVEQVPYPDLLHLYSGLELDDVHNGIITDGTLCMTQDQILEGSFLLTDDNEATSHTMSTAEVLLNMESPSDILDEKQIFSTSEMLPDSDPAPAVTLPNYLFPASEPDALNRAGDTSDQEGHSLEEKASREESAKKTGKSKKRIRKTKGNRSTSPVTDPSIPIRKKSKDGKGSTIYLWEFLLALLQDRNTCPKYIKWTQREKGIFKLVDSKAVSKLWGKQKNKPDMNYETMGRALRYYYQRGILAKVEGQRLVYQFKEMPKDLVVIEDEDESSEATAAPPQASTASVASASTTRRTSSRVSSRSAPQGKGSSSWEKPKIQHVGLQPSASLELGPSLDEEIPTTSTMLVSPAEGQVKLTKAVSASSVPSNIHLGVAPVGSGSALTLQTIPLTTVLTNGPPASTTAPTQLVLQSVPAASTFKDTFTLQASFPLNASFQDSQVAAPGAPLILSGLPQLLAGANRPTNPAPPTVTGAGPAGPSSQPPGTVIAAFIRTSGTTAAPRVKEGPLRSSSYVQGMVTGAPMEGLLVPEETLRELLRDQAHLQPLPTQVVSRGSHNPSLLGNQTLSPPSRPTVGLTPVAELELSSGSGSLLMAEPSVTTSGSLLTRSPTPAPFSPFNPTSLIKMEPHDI
ETV5, sequence (P41161 whole entry): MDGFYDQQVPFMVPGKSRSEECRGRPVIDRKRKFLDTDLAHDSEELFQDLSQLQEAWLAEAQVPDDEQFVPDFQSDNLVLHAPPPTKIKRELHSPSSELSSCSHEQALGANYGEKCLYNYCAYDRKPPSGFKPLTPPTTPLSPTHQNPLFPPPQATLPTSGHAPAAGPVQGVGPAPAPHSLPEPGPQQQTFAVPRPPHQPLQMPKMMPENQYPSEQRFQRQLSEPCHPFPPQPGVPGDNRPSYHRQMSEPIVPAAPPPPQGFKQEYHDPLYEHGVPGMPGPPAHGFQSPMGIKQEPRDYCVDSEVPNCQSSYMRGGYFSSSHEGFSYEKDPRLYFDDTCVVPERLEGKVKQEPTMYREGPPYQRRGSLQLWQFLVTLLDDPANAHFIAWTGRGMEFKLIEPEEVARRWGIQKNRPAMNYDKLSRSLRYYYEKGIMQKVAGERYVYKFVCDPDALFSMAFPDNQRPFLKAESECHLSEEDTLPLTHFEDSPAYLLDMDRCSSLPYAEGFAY

TCCACA: the binding signal in the assay with FEV is 1.21 fold enrichment (6-mer frequency, TF over GST control); in the assay with ETV5 it was 1.25 fold enrichment (6-mer frequency, TF over GST control); with HSF1 it was 1.36 fold enrichment (6-mer frequency, TF over GST control); with SPIC, 1.31 fold enrichment (6-mer frequency, TF over GST control); with ELF4, 1.27 fold enrichment (6-mer frequency, TF over GST control); with ELK4 it was 1.25 fold enrichment (6-mer frequency, TF over GST control). Moreover, the binding signal was 1.17 fold enrichment (6-mer frequency, TF over GST control) in the assay with ETV2; 1.22 fold enrichment (6-mer frequency, TF over GST control) with ELF3; 1.1 fold enrichment (6-mer frequency, TF over GST control) with CRX; 1.15 fold enrichment (6-mer frequency, TF over GST control) with ETV1; 1.31 fold enrichment (6-mer frequency, TF over GST control) with ERF; 1.24 fold enrichment (6-mer frequency, TF over GST control) with ETV3L. The binding signal is 1.29 fold enrichment (6-mer frequency, TF over GST control) in the assay with ETS2; 1.25 fold enrichment (6-mer frequency, TF over GST control) with SPDEF; 1.17 fold enrichment (6-mer frequency, TF over GST control) in the assay with ETV7; 1.13 fold enrichment (6-mer frequency, TF over GST control) with ELF5; 1.2 fold enrichment (6-mer frequency, TF over GST control) in the assay with ETV3; 1.25 fold enrichment (6-mer frequency, TF over GST control) with ETV6.
